# According to the supplement of paper PMC4022240:
# ± gives the standard deviation.
# T1: HaloTag-ATRX ADD domain (163-292)
# T1 chain: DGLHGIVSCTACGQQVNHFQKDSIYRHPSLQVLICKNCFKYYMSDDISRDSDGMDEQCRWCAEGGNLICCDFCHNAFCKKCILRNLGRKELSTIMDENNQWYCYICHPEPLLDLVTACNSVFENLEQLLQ
# Assays:
# Test in all cases: peptide microarray binding signal (635 nm), min-max normalized on array (fraction of array maximum); higher = stronger binding
# Conditions in all cases: peptide region: H3 30-42
# [1] = target: T1, HaloTag-ATRX ADD domain (163-292)
# Summary of the method: (§1)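 Triplicate spots of histone 13-mer peptide–cellulose conjugates with a Cy3 tracer were printed on nitrocellulose and probed for 1 h at 4°C with biotin-labelled HaloTag reader fusions (10 nM to 1 μM) plus streptavidin-Alexa Fluor 647 or rabbit histone antibodies (1:10,000 to 1:2,000) plus anti-rabbit Alexa 647. An Axon GenePix 4000B read the 635 nm channel. Binding signal is the spot-triplicate mean intensity after min-max scaling within each library.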
# [2] = target: HaloTag-ING2 PHD (mouse Ing2 200-280)
# Summary of the method: as §1
# [3] = target: anti-H3K4me3 antibody ab8580
# Summary of the method: as §1
# [4] = target: anti-H3K9me3 antibody ab8898
# Summary of the method: as §1
# [5] = peptide modifications: H3T32ph, binder concentration: 1:2,000 dilution
# [6] = peptide modifications: H3T32ph, binder concentration: 1:10,000 dilution
# [7] = peptide modifications: H3K36me3 H3K37me2, binder concentration: 1:2,000 dilution
# [8] = peptide modifications: H3K36me3 H3K37me2, binder concentration: 1:10,000 dilution
# [9] = peptide modifications: H3K37me1, binder concentration: 1:2,000 dilution
# [10] = peptide modifications: H3K37me1, binder concentration: 1:10,000 dilution
# [11] = peptide modifications: H3T32ph H3K36me3, binder concentration: 1:2,000 dilution
# [12] = peptide modifications: H3T32ph H3K36me3, binder concentration: 1:10,000 dilution
# [13] = peptide modifications: H3K37me2, binder concentration: 1:2,000 dilution
# [14] = peptide modifications: H3K37me2, binder concentration: 1:10,000 dilution
# [15] = peptide modifications: H3K37me3, binder concentration: 1:2,000 dilution
# [16] = peptide modifications: H3K37me3, binder concentration: 1:10,000 dilution
# [17] = peptide modifications: H3T32ph H3K36ac, binder concentration: 1:2,000 dilution
# [18] = peptide modifications: H3T32ph H3K36ac, binder concentration: 1:10,000 dilution
# [19] = peptide modifications: H3T32ph H3K36me1, binder concentration: 1:2,000 dilution
# [20] = peptide modifications: H3T32ph H3K36me1, binder concentration: 1:10,000 dilution
# [21] = peptide modifications: H3K37ac, binder concentration: 1:2,000 dilution
# [22] = peptide modifications: H3K37ac, binder concentration: 1:10,000 dilution
# [23] = peptide modifications: H3T32ph H3K36me2, binder concentration: 1:2,000 dilution
# [24] = peptide modifications: H3T32ph H3K36me2, binder concentration: 1:10,000 dilution
binder,measurement,setting,value
PATGGVKKPHRYR [H3 30-42 P A Tph G G V K K P H R Y R],peptide microarray binding signal,"[1]; peptide modifications: H3T32ph, binder concentration: 50 nM",0.004984 ± 4.8e-05
same,peptide microarray binding signal,"[1]; peptide modifications: H3T32ph, binder concentration: 500 nM",0.0106 ± 0.00088
same,peptide microarray binding signal,"[2]; peptide modifications: H3T32ph, binder concentration: 10 nM",0.00812 ± 0.00079
same,peptide microarray binding signal,"[2]; peptide modifications: H3T32ph, binder concentration: 100 nM",0.0157 ± 0.0015
same,peptide microarray binding signal,[3]; [5],0.00115 ± 3.8e-05
same,peptide microarray binding signal,[3]; [6],0.001484 ± 1.4e-05
same,peptide microarray binding signal,[4]; [5],0.000574 ± 2.6e-05
same,peptide microarray binding signal,[4]; [6],0.0011 ± 1.1e-05
PATGGVKKPHRYR [H3 30-42 P A T G G V Kme3 Kme2 P H R Y R],peptide microarray binding signal,"[1]; peptide modifications: H3K36me3 H3K37me2, binder concentration: 50 nM",0.002539 ± 1.1e-05
same,peptide microarray binding signal,"[1]; peptide modifications: H3K36me3 H3K37me2, binder concentration: 500 nM",0.00462 ± 0.00097
same,peptide microarray binding signal,"[2]; peptide modifications: H3K36me3 H3K37me2, binder concentration: 10 nM",0.00471 ± 0.0004
same,peptide microarray binding signal,"[2]; peptide modifications: H3K36me3 H3K37me2, binder concentration: 100 nM",0.00347 ± 0.00061
same,peptide microarray binding signal,[3]; [7],0.00132 ± 0.00026
same,peptide microarray binding signal,[3]; [8],0.00805 ± 0.0039
same,peptide microarray binding signal,[4]; [7],0.00571 ± 0.0035
same,peptide microarray binding signal,[4]; [8],0.00363 ± 0.00092
PATGGVKKPHRYR [H3 30-42 P A T G G V K Kme P H R Y R],peptide microarray binding signal,"[1]; peptide modifications: H3K37me1, binder concentration: 50 nM",0.0106 ± 0.00056
same,peptide microarray binding signal,"[1]; peptide modifications: H3K37me1, binder concentration: 500 nM",0.0245 ± 0.0059
same,peptide microarray binding signal,"[2]; peptide modifications: H3K37me1, binder concentration: 10 nM",0.0491 ± 0.0011
same,peptide microarray binding signal,"[2]; peptide modifications: H3K37me1, binder concentration: 100 nM",0.0698 ± 0.0049
same,peptide microarray binding signal,[3]; [9],0.0068 ± 0.00068
same,peptide microarray binding signal,[3]; [10],0.00765 ± 0.00036
same,peptide microarray binding signal,[4]; [9],0.00234 ± 4.8e-05
same,peptide microarray binding signal,[4]; [10],0.00225 ± 5.4e-05
PATGGVKKPHRYR [H3 30-42 P A Tph G G V Kme3 K P H R Y R],peptide microarray binding signal,"[1]; peptide modifications: H3T32ph H3K36me3, binder concentration: 50 nM",0.00426 ± 9.2e-05
same,peptide microarray binding signal,"[1]; peptide modifications: H3T32ph H3K36me3, binder concentration: 500 nM",0.00686 ± 0.00012
same,peptide microarray binding signal,"[2]; peptide modifications: H3T32ph H3K36me3, binder concentration: 10 nM",0.00925 ± 0.00068
same,peptide microarray binding signal,"[2]; peptide modifications: H3T32ph H3K36me3, binder concentration: 100 nM",0.0248 ± 0.0061
same,peptide microarray binding signal,[3]; [11],0.0335 ± 0.008
same,peptide microarray binding signal,[3]; [12],0.0116 ± 0.0022
same,peptide microarray binding signal,[4]; [11],0.0489 ± 0.013
same,peptide microarray binding signal,[4]; [12],0.0155 ± 0.0012
PATGGVKKPHRYR [H3 30-42 P A T G G V K Kme2 P H R Y R],peptide microarray binding signal,"[1]; peptide modifications: H3K37me2, binder concentration: 50 nM",0.0036 ± 0.00019
same,peptide microarray binding signal,"[1]; peptide modifications: H3K37me2, binder concentration: 500 nM",0.00771 ± 0.00019
same,peptide microarray binding signal,"[2]; peptide modifications: H3K37me2, binder concentration: 10 nM",0.0121 ± 0.00097
same,peptide microarray binding signal,"[2]; peptide modifications: H3K37me2, binder concentration: 100 nM",0.0202 ± 0.002
same,peptide microarray binding signal,[3]; [13],0.00302 ± 0.00039
same,peptide microarray binding signal,[3]; [14],0.00297 ± 0.00012
same,peptide microarray binding signal,[4]; [13],0.00163 ± 0.00014
same,peptide microarray binding signal,[4]; [14],0.001441 ± 1.4e-05
PATGGVKKPHRYR [H3 30-42 P A T G G V K Kme3 P H R Y R],peptide microarray binding signal,"[1]; peptide modifications: H3K37me3, binder concentration: 50 nM",0.00621 ± 0.00029
same,peptide microarray binding signal,"[1]; peptide modifications: H3K37me3, binder concentration: 500 nM",0.00781 ± 0.00023
same,peptide microarray binding signal,"[2]; peptide modifications: H3K37me3, binder concentration: 10 nM",0.00949 ± 0.00038
same,peptide microarray binding signal,"[2]; peptide modifications: H3K37me3, binder concentration: 100 nM",0.0356 ± 0.036
same,peptide microarray binding signal,[3]; [15],0.00183 ± 9e-05
same,peptide microarray binding signal,[3]; [16],0.00234 ± 4.2e-05
same,peptide microarray binding signal,[4]; [15],0.00216 ± 0.00026
same,peptide microarray binding signal,[4]; [16],0.00185 ± 5.2e-05
PATGGVKKPHRYR [H3 30-42 P A Tph G G V Kac K P H R Y R],peptide microarray binding signal,"[1]; peptide modifications: H3T32ph H3K36ac, binder concentration: 50 nM",0.00502 ± 0.00015
same,peptide microarray binding signal,"[1]; peptide modifications: H3T32ph H3K36ac, binder concentration: 500 nM",0.0116 ± 0.0013
same,peptide microarray binding signal,"[2]; peptide modifications: H3T32ph H3K36ac, binder concentration: 10 nM",0.0123 ± 0.00025
same,peptide microarray binding signal,"[2]; peptide modifications: H3T32ph H3K36ac, binder concentration: 100 nM",0.023 ± 0.0019
same,peptide microarray binding signal,[3]; [17],0.00191 ± 0.00028
same,peptide microarray binding signal,[3]; [18],0.00257 ± 0.00023
same,peptide microarray binding signal,[4]; [17],0.00193 ± 0.00036
same,peptide microarray binding signal,[4]; [18],0.00167 ± 0.00013
PATGGVKKPHRYR [H3 30-42 P A Tph G G V Kme K P H R Y R],peptide microarray binding signal,"[1]; peptide modifications: H3T32ph H3K36me1, binder concentration: 50 nM",0.00552 ± 0.00021
same,peptide microarray binding signal,"[1]; peptide modifications: H3T32ph H3K36me1, binder concentration: 500 nM",0.00914 ± 0.00072
same,peptide microarray binding signal,"[2]; peptide modifications: H3T32ph H3K36me1, binder concentration: 10 nM",0.00871 ± 0.00013
same,peptide microarray binding signal,"[2]; peptide modifications: H3T32ph H3K36me1, binder concentration: 100 nM",0.0167 ± 0.0011
same,peptide microarray binding signal,[3]; [19],0.00193 ± 0.00024
same,peptide microarray binding signal,[3]; [20],0.00257 ± 0.00014
same,peptide microarray binding signal,[4]; [19],0.00118 ± 0.00016
same,peptide microarray binding signal,[4]; [20],0.00144 ± 0.00011
PATGGVKKPHRYR [H3 30-42 P A T G G V K Kac P H R Y R],peptide microarray binding signal,"[1]; peptide modifications: H3K37ac, binder concentration: 50 nM",0.00991 ± 0.00064
same,peptide microarray binding signal,"[1]; peptide modifications: H3K37ac, binder concentration: 500 nM",0.0214 ± 0.0021
same,peptide microarray binding signal,"[2]; peptide modifications: H3K37ac, binder concentration: 10 nM",0.0263 ± 0.00079
same,peptide microarray binding signal,"[2]; peptide modifications: H3K37ac, binder concentration: 100 nM",0.0376 ± 0.0021
same,peptide microarray binding signal,[3]; [21],0.0146 ± 0.0013
same,peptide microarray binding signal,[3]; [22],0.014 ± 0.00079
same,peptide microarray binding signal,[4]; [21],0.0131 ± 0.00032
same,peptide microarray binding signal,[4]; [22],0.00663 ± 0.00069
PATGGVKKPHRYR [H3 30-42 P A Tph G G V Kme2 K P H R Y R],peptide microarray binding signal,"[1]; peptide modifications: H3T32ph H3K36me2, binder concentration: 50 nM",0.00313 ± 0.0002
same,peptide microarray binding signal,"[1]; peptide modifications: H3T32ph H3K36me2, binder concentration: 500 nM",0.00695 ± 0.00032
same,peptide microarray binding signal,"[2]; peptide modifications: H3T32ph H3K36me2, binder concentration: 10 nM",0.0113 ± 0.00095
same,peptide microarray binding signal,"[2]; peptide modifications: H3T32ph H3K36me2, binder concentration: 100 nM",0.0184 ± 0.00072
same,peptide microarray binding signal,[3]; [23],0.00266 ± 8.2e-05
same,peptide microarray binding signal,[3]; [24],0.00262 ± 0.00017
same,peptide microarray binding signal,[4]; [23],0.00142 ± 7.1e-05
same,peptide microarray binding signal,[4]; [24],0.00127 ± 1.3e-05
